In PMC4336329 (PLoS ONE, 2015):
Out of some 310,000 compounds screened, about 14,000 (4.5%) showed an effect of 50% or more. Effects have a minus sign here. For the sample, strong results were picked, then their nearest neighbours and some compounds at random.

Target: human ether-à-go-go-related gene (hERG) potassium channel (human, UniProt Q12809)
Assay: primary screen, population patch clamp on CHO cells stably expressing hERG; higher = less effect of the substance
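Also: peak tail current of the secondary pulse compared with the same well before compound.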

Chain of human ether-à-go-go-related gene (hERG) potassium channel (Q12809 whole entry, looked up): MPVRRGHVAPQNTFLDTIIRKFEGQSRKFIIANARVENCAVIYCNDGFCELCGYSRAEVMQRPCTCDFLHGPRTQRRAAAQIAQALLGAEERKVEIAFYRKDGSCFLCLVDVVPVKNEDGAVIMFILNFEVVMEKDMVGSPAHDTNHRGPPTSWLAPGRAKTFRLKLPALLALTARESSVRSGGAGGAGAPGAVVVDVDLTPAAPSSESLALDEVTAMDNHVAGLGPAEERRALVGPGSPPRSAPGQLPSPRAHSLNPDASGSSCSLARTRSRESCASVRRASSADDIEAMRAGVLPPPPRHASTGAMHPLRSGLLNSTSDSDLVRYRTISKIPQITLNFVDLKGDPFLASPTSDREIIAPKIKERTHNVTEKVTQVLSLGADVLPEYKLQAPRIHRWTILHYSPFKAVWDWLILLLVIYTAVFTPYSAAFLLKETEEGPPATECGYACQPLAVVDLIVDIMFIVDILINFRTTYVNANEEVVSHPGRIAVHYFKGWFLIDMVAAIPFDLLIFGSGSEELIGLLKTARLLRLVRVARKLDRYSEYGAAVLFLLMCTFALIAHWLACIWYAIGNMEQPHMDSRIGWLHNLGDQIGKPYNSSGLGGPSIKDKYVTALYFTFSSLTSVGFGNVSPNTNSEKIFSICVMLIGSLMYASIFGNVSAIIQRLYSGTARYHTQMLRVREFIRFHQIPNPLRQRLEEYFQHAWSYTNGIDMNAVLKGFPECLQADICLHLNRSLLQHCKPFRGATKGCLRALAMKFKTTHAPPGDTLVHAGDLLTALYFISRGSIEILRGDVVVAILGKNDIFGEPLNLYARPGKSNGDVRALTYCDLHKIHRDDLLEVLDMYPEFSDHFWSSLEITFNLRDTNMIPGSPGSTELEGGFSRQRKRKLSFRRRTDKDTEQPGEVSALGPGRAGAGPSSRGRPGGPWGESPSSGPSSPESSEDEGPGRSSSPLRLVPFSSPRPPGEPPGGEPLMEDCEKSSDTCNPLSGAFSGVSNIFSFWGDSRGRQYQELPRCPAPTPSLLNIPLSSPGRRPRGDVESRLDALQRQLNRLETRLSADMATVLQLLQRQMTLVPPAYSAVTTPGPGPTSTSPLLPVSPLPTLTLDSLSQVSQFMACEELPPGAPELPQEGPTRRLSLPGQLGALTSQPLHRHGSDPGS

SMILES | hERG current change (%, negative = inhibition) at 10uM [%]
O=C1C2Sc3[nH]c(=O)sc3C(c3ccccc3)C2C(=O)N1c1ccccc1 (centres unmarked) | -2.84
CN1CCCN(C(=O)c2ccc(Cl)cc2)CC1 | 5.68
CC(=O)Nc1ccc(NC(=O)CN2CCCC(C)C2)c(Cl)c1 (centres unmarked) | -5.17
CS(=O)(=O)N1CCN(CCN2C(=O)c3cccc4cccc(c34)C2=O)CC1 | 7.17
Oc1cccc(-c2nc3c4c(ncn3n2)-c2ccccc2CC42CCCC2)c1 | -7.64
Cc1cc(Nc2cccc(C(F)(F)F)c2)n2nc(C)nc2n1 | -51.8
CCOC(=O)c1nc2ccccc2c(C)c1C.Cl | -5.73
CNC(=O)COC(=O)c1ccccc1Oc1ccccc1 | -5.63
O=c1c2ccccc2c(=O)n(Cc2ccccc2)n1Cc1ccccc1 | 16.8
O=C(Nc1ccnn1C1CCN(CC2CC=CCC2)CC1)c1ccccc1Cl (centres unmarked) | -70.7
CCCCn1c(Cc2ccccc2)nnc1SCC(=O)N1CCOCC1 | 0.754
Cc1ccc(Nc2nc(N)nc(CCl)n2)cc1 | 1.76
OCCN1CCN(Cc2cc(Br)cc(Br)c2O)CC1 | -60.8
O=C(N/C=C/c1ccccc1)Nc1ccc(Cl)cc1 | 10.3
Cc1cccc(N2CCN(C(=O)CCn3c(=O)[nH]c4ccsc4c3=O)CC2C)c1 (centres unmarked) | 21.5
Cc1ccc(-c2nc(CS(=O)(=O)CC(=O)NCc3cccc(F)c3)c(C)o2)cc1 | 9.53
CC(Sc1nc(O)c(-c2ccccc2)c(=O)[nH]1)C(=O)Nc1ccc(Cl)cc1 (centres unmarked) | 26.9
CCOC(=O)c1nc(C)nc(Sc2n[nH]c(-c3cc(Cl)cc(Cl)c3)n2)c1C | 4.12
COC(=O)[C@@]1(Cc2ccc(F)cc2)[C@H]2c3cc(C(=O)N(C)C)n(CCSCCO)c3C[C@H]2CN1C(=O)c1ccccc1 | -34.4
COCC(=O)N1CCC(n2nnc3cc(C(F)(F)F)ccc32)CC1 | -22
O=C(NCCCn1ccnc1)C1CCCN(S(=O)(=O)c2ccc(F)cc2)C1 (centres unmarked) | 10.7
O=C(C1CCCN(S(=O)(=O)c2ccc(Cl)cc2)C1)N(Cc1cccs1)C1CC1 (centres unmarked) | -63
COc1ccc(OC)c2sc(NC(=O)c3ccc(S(=O)(=O)N4CCOCC4)cc3)nc12 | -2.05
COc1cccc2cc(C(=O)NCc3ccc(Cl)cc3)c(=O)oc12 | 14.4
Br.CC(C)(C)C(=O)Cn1c(NCCO)nc2ccccc21 | 5.72
COc1cccc(OC)c1C(=O)NC(=S)N1CCCCC1c1cccnc1 (centres unmarked) | -13
